In all, about 94,000 compounds went through this assay and about 280 (0.3%) were called active. The full list was thinned out, with actives kept by preference. A number with no mark means an inactive call.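 Rule for the calls: active = activation above 40%, about the mean plus 3 SD, also judged a hit on visual image review; inconclusive = activation above 40% but not a hit on visual review; inactive = activation not above 40% and no visual hit.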
Test: enhancers of NFkB p65 translocation in HUVEC – imaging, IL-1B stimulus, high-content imaging, primary screen (AID 819);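 note: percent activation is computed from the nuclear over cytoplasmic p65 intensity ratio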
Conditions: HUVEC IL-1B NFkB p65 nuclear translocation imaging; at 2 µM; stronger effect = higher value

Row | SMILES | activation
1 | CCOC(=O)C1(S(=O)(=O)c2ccccc2)CCN(Cc2ccccc2)CC1 | 2.52%
2 | O=c1nc2s/c(=C\c3ccco3)c(=O)n2nc1Cc1ccccc1 | 10.3%
3 | Brc1cnc(N2CCCC2)nc1N1CCCCC1 | 41.1% (active)
4 | Cc1cc(C)n(-c2c(F)c(F)c(COC(=O)c3ccccc3)c(F)c2F)n1 | 17.9%
5 | CCN1CCN(Cc2nc3c(c(=O)n(C)c(=O)n3C)n2CC(=O)c2ccccc2)CC1 | 21.5%
6 | Cc1[nH][nH]c(=O)c1C(c1ccc(-c2ccc(Cl)cc2)o1)c1c(C)[nH][nH]c1=O | 49.6% (active)
7 | CCCn1nnc(NC(=O)COc2ccc(CC)cc2)n1 | 6.08%
8 | Cc1cccc(C)c1-n1c(C)cc(/C=C2\C(=O)NN(c3ccccc3)C2=O)c1C | -7.75%
9 | CCOC(=O)c1c(NC(=O)CCC(=O)NCc2ccco2)sc2c1CCCC2 | 1.18%
10 | COc1ccc(CCNC(=S)NC(=O)/C=C/c2ccc(C)cc2)cc1OC | -6.74%
11 | O=C1OC(c2ccc(Cl)cc2)=N/C1=C\c1cccnc1 | 34.5%
12 | CCOC(=O)/C(=C\c1ccc([N+](=O)[O-])cc1)C(=O)c1cc(C(C)=O)c(Nc2ccccc2)s1 | -4.36%
13 | O=C(N/N=C/C=C/c1ccccc1)C1CC1(c1ccccc1)c1ccccc1 (stereo unspecified) | 4.51%
14 | CCN(CC)C(=O)CSC1c2ccccc2C(=O)N1c1ccccc1 (stereo unspecified) | 16.1%
15 | Cc1ccc2nc(-c3ccccc3)cc(C(=O)O)c2c1 | 1.92%
16 | COc1ccc(NC(=O)CCNC(=O)Cn2ccc3ccccc3c2=O)c(OC)c1 | 49.9% (active)
17 | O=C(Cn1cncn1)N/N=C/c1c2ccccc2cc2ccccc12 | -10.3%
18 | Cc1cccc(C)c1NC1=NC(=S)N(c2ccc(N(C)C)cc2)C1(C)C | -11.7%
19 | Cc1[nH][nH]c(=O)c1N=Nc1ccccc1 | 19.6%
20 | O=C(CN1CCN(c2ccc(Cl)cc2)CC1)N1CCCC1 | -4.06%
21 | Cc1ccc2c(c1)N(CC(=O)N(Cc1ccccn1)Cc1ccco1)C(=O)C(C(C)C)O2 (stereo unspecified) | -18%
22 | CC(=O)c1cnn(-c2cc(Oc3ccc(F)cc3)ncn2)c1C | 10.6%
23 | CCN(CC)c1nc(-c2ccccc2)cc(C(F)(F)F)c1C#N | 1.7%
24 | COC(=O)c1c(NC(=O)c2cccs2)sc2c1CCCC2 | -38.1%

Row | SMILES | activation
25 | Cc1cccc(N2CCN(C(=O)CN(C)S(=O)(=O)c3ccc4c(c3)CCC(=O)N4)CC2)c1C | -2.04%
26 | Cc1ccc2[nH]c(=O)c(CN(CCCN(C)C)C(=O)Nc3cccc(Cl)c3)cc2c1 | 20.3%
27 | Cc1cccc(N(C(=O)Cc2cccs2)C(C(=O)NC2CCCC2)c2ccsc2)c1 (stereo unspecified) | -6.52%
28 | CON(C)S(=O)(=O)c1ccc2c(c1)NC(=O)C1CCCN21 (stereo unspecified) | 6.63%
29 | C/C=C/C(=O)Nc1nnc(C(C)C)s1 | 11.2%
30 | O=C1C(=O)N(c2ccccc2)c2ccccc21 | -1.05%
31 | CC12c3ccccc3C(c3ccccc31)C1C(=O)N(Cc3cccnc3)C(=O)C12 (stereo unspecified) | -8.61%
32 | Nc1c(-c2ccc(F)cc2)cnn1C1CCS(=O)(=O)C1 (stereo unspecified) | -1.34%
33 | CCCC(O)(c1ccc(OC)cc1)C(CN(C)C)c1ccccc1 (stereo unspecified) | 8.96%
34 | N#Cc1ccc(Oc2cc(C(F)(F)F)nc(-c3ccccn3)n2)cc1 | 49.2% (active)
35 | Cc1ccc(OCC(=O)N/N=C/c2ccncc2)cc1 | 9.97%
36 | O=C(Nc1ccc(Br)c2cccnc12)c1ccc(Cn2cc([N+](=O)[O-])cn2)o1 | 25.7%
37 | CC(Sc1nnc(Cc2ccc([N+](=O)[O-])cc2)o1)C(N)=O (stereo unspecified) | 0.99%
38 | CC(C)OC(=O)c1c(NC(=O)c2ccco2)sc2c1CCCC2 | -2.72%
39 | O=C(COc1ccc2ccccc2c1)N1CCN(C(=O)c2cccs2)CC1 | -12.1%
40 | Cc1cc(O)cc(O)c1C(=O)Cc1cnn(-c2ccccc2)c1 | -0.94%
41 | Cc1cc(Nc2ccccc2)nc(N)n1 | 19.9%
42 | O=C(NC1CCc2ccccc21)C12CN(Cc3ccccc3)CC1C(c1cccc([N+](=O)[O-])c1)=NO2 (stereo unspecified) | -3.33%
43 | O=C(CN1C(=O)NC(Cc2ccccc2)(Cc2ccccc2)C1=O)NCC1CCCCC1 | 0%
44 | CCOCCOCCC(C(=O)O)P(=O)(c1ccccc1)c1ccccc1 (stereo unspecified) | 2.8%
45 | COc1ccc(C(=O)n2nc(-c3ccc(C)cc3)nc2N)cc1OC | -6.6%
46 | COc1ccc(OC)c(C(=O)c2coc3ccc(O)c(CN4CCOCC4)c23)c1 | -5.05%
47 | CCCC1NC(=O)NC(C)=C1C(=O)OCC (stereo unspecified) | -16.9%
48 | Cn1c2ccccc2n2c(=O)c(=O)n(CC(=O)c3ccc(F)cc3)nc12 | 47.4% (active)

Row | SMILES | activation
49 | Cc1nn(C)c(Oc2ccccc2)c1[N+](=O)[O-] | -6.86%
50 | CC(=O)c1cnc(SCCN2C(=O)c3ccccc3C2=O)nc1C | -4.03%
51 | COC(=O)CSc1nnc(-c2cccnc2)o1 | -7.95%
52 | O=C(NC1CCCCC1)c1cc([N+](=O)[O-])ccc1N1CCOCC1 | -1.25%
53 | CC(C(=O)Nc1ccc(F)c(F)c1F)N1CCCCCC1 (stereo unspecified) | 24.8%
54 | Cc1c(Br)cc(C(=O)N2CCCCCC2)c(C)c1C | 11.9%
55 | CCOC(=O)c1c(C)oc2cc(Br)c(OCC(N)=O)cc12 | -3.13%
56 | CCCCn1c(=S)[nH]c2cc(S(=O)(=O)N3CCCCC3)ccc21 | 6.8%
57 | CCOC(=O)CSc1ncc(-c2cccc(Cl)c2)cn1 | 4.13%
58 | Cc1cc2c(cc1C)N(C(=O)CN1C(=O)c3ccccc3C1=O)C(C)(C)c1ssc(=S)c1-2 | 17.4%
59 | Cc1ccc(OCC(=O)Nc2cccc3c2CCCC3)cc1C | 13.2%
60 | CCCCOC(=O)Nc1sc2nc(C)cc(C)c2c1-n1cccc1 | -1.73%
61 | Cc1nc2ccccc2c(-c2ccccc2)c1C(=O)c1ccccc1 | 9.37%
62 | Clc1ccc(-c2nnc(-c3ccccc3)nc2N2CCSCC2)cc1 | 6.76%
63 | COCc1cc(C(C)=O)ccc1OC | 2.42%
64 | COc1ccc(NC(=O)CCN2CCCC2)c(OC)c1 | -7.64%
65 | COc1cc(OC)cc(C(=O)NC2CCN(C(=O)N3c4ccccc4Sc4ccccc43)CC2)c1 | 1.07%
66 | CCOC(=O)c1c(NC(=S)NC(=O)c2ccco2)sc2c1CCCC2 | 53.7% (active)
67 | Nc1ccc(-c2sc(N)nc2-c2ccccc2)cc1 | -1.63%
68 | CCOC(=O)C1=C(C)NC(C)=C(C(=O)OCC)C1C1=COCCO1 | 42.7% (active)
69 | Cc1cc(OC(=O)c2c(Cl)cccc2Cl)nc(C)n1 | 23%
70 | CCOC(=O)C1=C(C)NC(C)=C(C(=O)OCC)C1c1ccccn1 | 1.56%
71 | O=C(CSCc1ccc([N+](=O)[O-])cc1)Nc1cccc(C(=O)Nc2ccccc2C(=O)O)c1 | 7.87%
72 | COC(=O)c1ccccc1OCC(=O)N1CCN(c2ccc(Cl)cc2)CC1 | 11.5%

Row | SMILES | activation
73 | O=C(OCc1cn(-c2ccc(Cl)c(Cl)c2)nn1)c1ccccc1Cl | 12.2%
74 | CCOC(=O)C1=NNC2(c3ccc(Cl)cc3)C(=O)N(c3cc(C)cc(C)c3)C(=O)C12 (stereo unspecified) | -2.6%
75 | Cc1ccccc1OC/C(O)=C(\C#N)c1nc2ccccc2[nH]1 | -7.29%
76 | COc1ccccc1C(=O)n1nc(-c2ccccc2)nc1N | 13.8%
77 | OCCN(Cc1ccccc1)Cc1ccc(Cl)cc1 | -4.34%
78 | CC(C)NC(=O)NC(=O)COC(=O)c1ccc(NC(=O)CC#N)cc1 | 5.58%
79 | O=C(Nc1cc2ccccc2oc1=O)C1CCCCC1 | -8.41%
80 | CC(=O)c1ccc2c(ccc3ccccc32)c1 | 8.21%
81 | CCn1c(SC)nc(O)c(C(c2ccc(OC)c(O)c2)c2c(O)nc(SC)n(CC)c2=O)c1=O | 59.4% (active)
82 | COc1ccccc1OCCNc1cc(N2CCOCC2)ccc1[N+](=O)[O-] | 7.12%
83 | O=C(COC(=O)c1ccccc1NC(=O)c1ccco1)Nc1ccc2c(c1)OC(F)(F)O2 | 0.88%
84 | Cc1nnc(SCC(=O)NC(=O)NC2CCCC2)n1N | -1.65%
85 | CCC1(CC)NC(=O)N(CC(=O)OCC(=O)Nc2ccc(C(F)(F)F)cc2)C1=O | -31.3%
86 | COc1cccc(-c2cc(C(=O)N/N=C/c3ccc(OC)c(COC(C)=O)c3)c3ccccc3n2)c1 | 0.06%
87 | O=C1c2ccccc2C(=O)c2c1cccc2N1CCN(Cc2ccccc2)CC1 | -2.37%
88 | Cc1cc(C)cc(OCC(=O)NNC(=O)c2cc3ccccc3oc2=O)c1 | -12%
89 | CCNC(=S)NNC(=O)Cc1ccccc1 | 0.95%
90 | Cc1ccccc1-n1c(C)cc(/C=N/NC(=O)c2ccc(CN3CCOCC3)cc2)c1C | 20.5%
91 | CC(C)c1ccc(NC(=O)CCN2C(=O)c3ccc([N+](=O)[O-])cc3C2=O)cc1 | 6.09%
92 | COc1ccccc1NC(=O)[C@H](COCc1ccccc1)NC(=O)OC(C)(C)C | 8.44%
93 | CN(CC#CCC(c1ccccc1)c1ccccc1)C(C)(C)C | 6.49%
94 | CCn1c(COc2ccc(OC)cc2)nnc1SCC(=O)Nc1cc(OC)ccc1OC | 4.96%
95 | Cc1ccc(-c2cc(C(=O)Nc3nn[nH]n3)c3ccccc3n2)c(C)c1 | -7.54%
96 | COc1ccc(OCC(=O)NN2Cc3ccccc3C2=N)cc1 | 12.3%

Source: PubChem BioAssay AID819 (Columbia University Molecular Screening Center, 2007)
